Test results as given in PubChem BioAssay.
Activity calls are given as the source filed them.

Columns and labels:
[1] = small molecules captured by biotinylated probe aFSTL3 – biochemical, small-molecule microarray, fluorescence 635/667, stem cell growth factor project, primary screen (AID 1064); settings: higher = more signal;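 further: measures binding of the biotinylated anti-FSTL3 antibody to printed compounds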
[2] = binders from COS7 lysate, DM2A8 probe, primary screen, torsin A project, cell lysate, small-molecule microarray, fluorescence 635/667 (AID 1065); settings: higher = more signal, COS7 lysate expressing mutant human TOR1A
[3] = small molecules captured by biotinylated probe aFGF2 – biochemical, small-molecule microarray, fluorescence 635/667, stem cell growth factor project, primary screen (AID 1067); settings: higher = more signal;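 further: measures binding of biotinylated aFGF2 protein to printed compounds on slides; z-score merges feature fluorescence and signal-to-noise across triplicate slides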
[4] = small molecules captured by biotinylated probe aFGF10 – biochemical, small-molecule microarray, fluorescence 635/667, stem cell growth factor project, primary screen (AID 1071); settings: higher = more signal;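 further: score merges 667 nm spot intensity and signal to noise from triplicate slides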
[5] = biological target: Neurogenic locus notch homolog protein 2 (Homo sapiens) (UniProt Q04721); test: small molecules binding Notch2 protein – biochemical, small-molecule microarray, 635 nm fluorescence, stem cell growth factors, primary screen (AID 1073); settings: higher = more signal
[6] = biological target: Pro-neuregulin-1, membrane-bound isoform (Homo sapiens) (UniProt Q02297); test: small molecules binding neuregulin-1 protein – biochemical, small-molecule microarray, fluorescence 635/667, psychiatric disease protein project, primary screen (AID 1075); settings: NRG1 binding, 635 nm fluorescence, higher = more signal;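 further: score combines 667 nm spot fluorescence with signal to noise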
[7] = system: Neuregulin-1 EGF-like domain; test: small molecules binding NRG1 EGF domain – biochemical, small-molecule microarray, 635 nm fluorescence, primary screen (AID 1081); settings: higher = more signal;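 further: binding of the protein to compounds printed on small-molecule microarray slides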
[8] = FRG1 expression reporter modulators in myotubes – cell-based, C2C12 myotubes, firefly/Renilla luciferase, luminescence, FRG1 inhibition for FSHD, primary screen (AID 1084); settings: FRG1 promoter luciferase, higher = more signal, called active from +8 up or from −8 down
[9] = small molecules captured by biotinylated probe aFST – biochemical, small-molecule microarray, fluorescence 635/667, stem cell growth factor project, primary screen (AID 1086); settings: higher = more signal;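 further: score merges 667 nm fluorescence with signal-to-noise of each printed compound spot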
[10] = binders of probe aHhip on microarray, primary screen, stem cell growth factor project, biochemical, small-molecule microarray, fluorescence 635/667 (AID 1087); settings: higher = more signal;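 further: score merges spot fluorescence at 667nm with spot signal to noise ratio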
[11] = system: PRMT1 (protein arginine N-methyltransferase 1); test: small molecules binding arginine methyltransferase PRMT1 – biochemical, small-molecule microarray, 635 nm fluorescence, primary screen (AID 1088); settings: higher = more signal;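 further: binding of Prmt1 protein to compounds spotted on small-molecule microarray slides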
[12] = growth effects on S. cerevisiae YJM789 – YJM789 clinical isolate, OD600, 24 h, basal, primary screen (AID 1089); settings: higher = more signal, called active from +8 up or from −8 down;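 further: growth of clinical yeast isolate S. cerevisiae YJM 789 seeded 1000 cells per well; test concentration not given here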
[13] = S. pombe growth modifiers, basal conditions – strain 972, OD600, 24 h, no modulator, primary screen (AID 1090);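 further: basal condition with compound alone and no growth modifier present; test concentration not given here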; settings: S. pombe 972 growth, higher = more signal, called active from +8 up or from −8 down
[14] = budding yeast growth modifiers under rapamycin – strain BY4716, OD600, 96 h, primary screen (AID 1091); further: test concentration not given here; settings: S. cerevisiae BY4716 + rapamycin, higher = more signal, called active from +8 up or from −8 down
[15] = biological target: Torsin-1A-interacting protein 2 (Homo sapiens) (UniProt Q8NFQ8); test: small molecules binding lysate-expressed LULL1 – cell lysate, human LULL1 lysate, 635/667 nm fluorescence, primary screen (AID 1092); settings: small-molecule microarray, hLULL1 lysate binding, 635 nm fluorescence; higher = more signal;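 further: probe is lysate of COS7 cells overexpressing human LULL1; score merges per-feature 667 nm fluorescence with signal-to-noise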
[16] = optical density change of DRC41 E. coli – strain DRC41, OD650, 24 h, E. coli filamentation project, primary screen (AID 1093);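 further: MC1000 strain lacking acrAB efflux and sulA so SOS filamentation is blocked; test concentration not given here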; settings: E. coli DRC41 growth, higher = more signal, called active from +8 up or from −8 down
[17] = probe aLefty2 binding to arrayed compounds – biochemical, biotinylated probe, 635/667 nm fluorescence, primary screen (AID 1094); settings: small-molecule microarray, higher = more signal;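 further: score merges spot fluorescence near 667 nm with spot signal-to-noise ratio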
[18] = system: Noggin (protein binding on small-molecule microarray); test: small molecules binding Noggin protein – biochemical, 635/667 nm fluorescence, primary screen (AID 1095); settings: 635 nm fluorescence, higher = more signal;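 further: score merges 667 nm feature fluorescence with signal to noise over triplicate slides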
[19] = biological target: Neurogenic locus notch homolog protein 3 (Homo sapiens) (UniProt Q9UM47); test: small molecules binding NOTCH3 protein – biochemical, 635/667 nm fluorescence, primary screen (AID 1096); settings: small-molecule microarray, 635 nm fluorescence, higher = more signal
[20] = probe aEGFR binding to arrayed compounds – biochemical, biotinylated probe, 635/667 nm fluorescence, primary screen (AID 1097); settings: small-molecule microarray, higher = more signal;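 further: probe is a biotinylated anti-EGFR antibody binding compounds printed on slides; score combines fluorescence near 667 nm and signal to noise of each spot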

Neurogenic locus notch homolog protein 2 (Homo sapiens), sequence (Q04721 whole entry, looked up, canonical isoform): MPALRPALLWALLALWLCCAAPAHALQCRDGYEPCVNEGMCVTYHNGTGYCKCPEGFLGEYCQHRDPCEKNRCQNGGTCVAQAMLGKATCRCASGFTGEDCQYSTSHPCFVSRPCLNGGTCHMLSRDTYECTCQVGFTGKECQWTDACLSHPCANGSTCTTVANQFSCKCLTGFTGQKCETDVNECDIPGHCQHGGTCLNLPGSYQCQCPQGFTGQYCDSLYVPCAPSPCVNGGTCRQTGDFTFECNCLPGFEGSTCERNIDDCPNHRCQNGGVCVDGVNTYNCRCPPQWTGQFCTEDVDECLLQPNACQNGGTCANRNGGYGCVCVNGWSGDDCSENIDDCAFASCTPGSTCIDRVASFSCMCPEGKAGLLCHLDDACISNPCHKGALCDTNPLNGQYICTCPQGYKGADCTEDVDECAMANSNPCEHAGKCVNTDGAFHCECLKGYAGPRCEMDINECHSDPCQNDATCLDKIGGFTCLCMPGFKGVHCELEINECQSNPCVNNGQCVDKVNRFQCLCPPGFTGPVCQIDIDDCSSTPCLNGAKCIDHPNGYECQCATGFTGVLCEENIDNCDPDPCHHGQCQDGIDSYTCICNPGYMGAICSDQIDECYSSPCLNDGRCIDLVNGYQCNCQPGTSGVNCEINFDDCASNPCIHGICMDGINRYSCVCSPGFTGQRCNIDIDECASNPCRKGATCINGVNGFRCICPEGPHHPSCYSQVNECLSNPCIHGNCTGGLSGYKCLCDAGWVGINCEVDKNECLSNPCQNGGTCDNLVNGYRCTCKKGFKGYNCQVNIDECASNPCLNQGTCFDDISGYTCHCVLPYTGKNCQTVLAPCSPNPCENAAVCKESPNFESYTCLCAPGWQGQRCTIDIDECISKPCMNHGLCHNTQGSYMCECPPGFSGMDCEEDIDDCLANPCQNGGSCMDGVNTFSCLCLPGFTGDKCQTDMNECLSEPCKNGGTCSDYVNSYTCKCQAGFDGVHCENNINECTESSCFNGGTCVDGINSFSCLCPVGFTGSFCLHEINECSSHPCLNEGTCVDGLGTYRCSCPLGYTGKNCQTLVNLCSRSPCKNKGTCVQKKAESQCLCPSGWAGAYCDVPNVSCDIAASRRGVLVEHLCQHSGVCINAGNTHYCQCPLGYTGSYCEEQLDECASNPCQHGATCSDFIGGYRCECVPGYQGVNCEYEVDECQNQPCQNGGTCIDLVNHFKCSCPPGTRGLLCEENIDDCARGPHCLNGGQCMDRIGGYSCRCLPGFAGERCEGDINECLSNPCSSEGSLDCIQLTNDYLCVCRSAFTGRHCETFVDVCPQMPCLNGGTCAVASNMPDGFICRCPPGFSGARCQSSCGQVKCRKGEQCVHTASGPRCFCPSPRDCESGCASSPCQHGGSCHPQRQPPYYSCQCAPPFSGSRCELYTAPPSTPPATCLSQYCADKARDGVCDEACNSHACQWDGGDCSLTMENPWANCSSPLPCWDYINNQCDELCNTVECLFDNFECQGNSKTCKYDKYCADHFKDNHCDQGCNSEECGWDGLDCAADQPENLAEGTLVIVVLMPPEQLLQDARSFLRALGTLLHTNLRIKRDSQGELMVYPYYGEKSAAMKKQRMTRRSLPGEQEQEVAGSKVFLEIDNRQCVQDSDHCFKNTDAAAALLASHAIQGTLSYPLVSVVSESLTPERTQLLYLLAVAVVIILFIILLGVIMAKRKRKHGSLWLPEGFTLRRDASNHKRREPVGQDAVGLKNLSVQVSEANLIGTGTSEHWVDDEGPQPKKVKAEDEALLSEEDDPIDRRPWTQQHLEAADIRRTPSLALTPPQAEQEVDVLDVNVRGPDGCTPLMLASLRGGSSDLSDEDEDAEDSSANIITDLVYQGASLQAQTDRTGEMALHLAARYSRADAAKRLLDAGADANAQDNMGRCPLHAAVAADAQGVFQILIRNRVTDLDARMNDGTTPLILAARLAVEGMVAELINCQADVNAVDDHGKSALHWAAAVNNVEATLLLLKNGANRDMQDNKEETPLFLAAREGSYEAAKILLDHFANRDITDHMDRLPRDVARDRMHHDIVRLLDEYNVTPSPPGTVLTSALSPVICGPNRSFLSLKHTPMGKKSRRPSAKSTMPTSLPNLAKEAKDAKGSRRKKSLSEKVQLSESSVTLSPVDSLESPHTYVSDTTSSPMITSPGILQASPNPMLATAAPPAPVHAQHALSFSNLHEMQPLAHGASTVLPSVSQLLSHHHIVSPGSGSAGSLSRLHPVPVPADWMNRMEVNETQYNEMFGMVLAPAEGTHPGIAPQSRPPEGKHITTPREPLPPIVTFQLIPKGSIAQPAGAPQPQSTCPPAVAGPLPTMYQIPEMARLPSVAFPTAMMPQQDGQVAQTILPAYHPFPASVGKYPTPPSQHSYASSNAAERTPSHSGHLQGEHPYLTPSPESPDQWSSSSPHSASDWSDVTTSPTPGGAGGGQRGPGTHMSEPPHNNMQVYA
Pro-neuregulin-1, membrane-bound isoform (Homo sapiens), sequence (Q02297 whole entry, looked up, the tested form may be a part, canonical isoform): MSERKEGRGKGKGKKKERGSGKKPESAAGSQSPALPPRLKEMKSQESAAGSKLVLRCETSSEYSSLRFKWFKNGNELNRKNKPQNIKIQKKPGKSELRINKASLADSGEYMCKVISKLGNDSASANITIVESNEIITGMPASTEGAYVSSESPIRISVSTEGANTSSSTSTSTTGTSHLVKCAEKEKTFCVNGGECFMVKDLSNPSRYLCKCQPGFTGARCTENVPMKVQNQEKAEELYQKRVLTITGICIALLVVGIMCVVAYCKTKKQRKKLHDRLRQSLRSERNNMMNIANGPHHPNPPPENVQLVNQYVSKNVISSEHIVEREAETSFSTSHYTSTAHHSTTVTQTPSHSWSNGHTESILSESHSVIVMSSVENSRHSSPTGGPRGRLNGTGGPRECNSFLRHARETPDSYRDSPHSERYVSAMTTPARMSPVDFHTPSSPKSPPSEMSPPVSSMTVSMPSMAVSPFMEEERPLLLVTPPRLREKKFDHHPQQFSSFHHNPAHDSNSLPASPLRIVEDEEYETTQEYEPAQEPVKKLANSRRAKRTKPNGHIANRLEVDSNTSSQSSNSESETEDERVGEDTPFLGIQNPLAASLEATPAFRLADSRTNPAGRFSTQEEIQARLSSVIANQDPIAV
Torsin-1A-interacting protein 2 (Homo sapiens), sequence (Q8NFQ8 whole entry, looked up): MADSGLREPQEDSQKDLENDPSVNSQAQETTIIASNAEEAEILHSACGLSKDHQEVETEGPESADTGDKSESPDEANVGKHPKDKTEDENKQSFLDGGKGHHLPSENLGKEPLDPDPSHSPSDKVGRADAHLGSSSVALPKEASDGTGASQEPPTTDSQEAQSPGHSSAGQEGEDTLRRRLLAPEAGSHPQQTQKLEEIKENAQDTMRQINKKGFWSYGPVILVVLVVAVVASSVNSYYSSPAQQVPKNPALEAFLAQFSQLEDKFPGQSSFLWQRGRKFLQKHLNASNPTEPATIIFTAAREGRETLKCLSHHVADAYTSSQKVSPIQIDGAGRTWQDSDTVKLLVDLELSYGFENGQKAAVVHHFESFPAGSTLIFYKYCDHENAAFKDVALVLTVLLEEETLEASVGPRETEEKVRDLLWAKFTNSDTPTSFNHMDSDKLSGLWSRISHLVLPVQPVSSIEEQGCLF

Row | SMILES | composite z-score [1] | composite z-score [2] | composite z-score [3] | composite z-score [4] | composite z-score [5] | composite z-score [6] | composite z-score [7] | z-score [8] | composite z-score [9] | composite z-score [10] | composite z-score [11] | z-score [12] | z-score [13] | z-score [14] | composite z-score [15] | z-score [16] | composite z-score [17] | composite z-score [18] | composite z-score [19] | composite z-score [20]
1 | CCC(CC)C(O)C1C=CC2C(=O)N(c3ccccc3)C(=O)C2N1Nc1ccccc1F (stereo not given) | -0.226 | 1.01 | -0.0222 | 0.715 | 1.48 | 1.29 | 1.38 | -0.556 (inactive) | 1 | 0.0373 | 0.203 | 0.175 (inactive) | 0.44 (inactive) | -0.0875 (inactive) | 3.23 | -0.636 (inactive) | 0.172 | -0.19 | 0.78 | -0.04
2 | Cc1ccc(N2C(=O)c3ccccc3[C@](C)(C(=O)NCCCN(C)C)[C@@H]2c2ccc(CO)cc2)nc1 | 0.908 | -0.109 | -0.1 | -0.436 | -0.676 | -0.114 | 0.582 | 1.36 (inactive) | 0.423 | -0.236 | 0.409 | -0.903 (inactive) | -0.808 (inactive) | -1.51 (inactive) | 2.93 | -0.677 (inactive) | -0.0405 | -0.817 | -0.681 | -0.209
3 | COc1ccc(C(O)C2C=CC3C(=O)NC(=O)C3N2Nc2ccc(Cl)cc2Cl)c2ccccc12 (stereo not given) | 0.877 | 0.433 | -0.106 | 0.273 | 1.02 | 0.999 | 1.04 | -0.0308 (inactive) | 0.951 | -0.216 | 1.01 | -10.5 (active) | -2.63 (inactive) | 0.126 (inactive) | 2.98 | -0.708 (inactive) | -0.279 | -0.494 | 1.05 | -0.176
4 | NC(=O)N1C(=O)C2C(C1=O)C1C=C(CCCO)C2C(C2CC2)N1Cc1sc2ccccc2c1Cl (stereo not given) | -0.4 | 1.09 | 0.0397 | 1.27 | 0.481 | 1.45 | 1.21 | 0.906 (inactive) | 0.115 | -0.134 | 1.56 | -0.425 (inactive) | -2.48 (inactive) | -1.63 (inactive) | 2.14 | 0.792 (inactive) | 0.0819 | 0.355 | 1.13 | -0.0697
5 | COCCCN1C(=O)[C@@]2(c3ccc([N+](=O)[O-])cc3)CC(=O)N(CC34CC5CC(CC(C5)C3)C4)[C@@H]2c2ccc(CO)cc21 | -0.145 | -0.104 | -0.0952 | 0.0256 | -0.345 | 0.0024 | 1.05 | -0.748 (inactive) | -0.19 | 0.312 | 1.27 | 0.222 (inactive) | 0.432 (inactive) | -1.33 (inactive) | 2.07 | -0.0011 (inactive) | -0.159 | 0.432 | -0.182 | -0.115
6 | CN(C)CCCC[C@@H]1NC(=O)[C@H]2C[C@@H](C(=O)O)[C@@H](c3ccc(O)cc3)N2C1=O | 3.22 | 2.34 | 0.653 | 1.04 | 1.64 | 2.84 | 1.38 | 2.42 (inactive) | 3.29 | 1.38 | 1.54 | -0.116 (inactive) | -1.99 (inactive) | 0.193 (inactive) | 4.23 | 2.11 (inactive) | 1.55 | 2.16 | 1.02 | 1.33
7 | COC(=O)[C@@]1(Cc2ccc(OC)cc2)[C@H]2c3cc(C(=O)N4CCCC4)n(CCn4cc([N+](=O)[O-])nc4C)c3C[C@H]2CN1C(=O)c1ccccc1 | 2.45 | 2 | 0.861 | 1.25 | 1.5 | 1.58 | 1.31 | 2.02 (inactive) | 2.71 | 3.56 | -0.153 | -0.382 (inactive) | 0.28 (inactive) | 0.725 (inactive) | 3.38 | -1.01 (inactive) | 1.25 | 0.152 | 0.413 | 0.924
8 | COc1ccc([Si](C)(C)[C@H]2[C@H](CC(=O)N3CCC[C@H]3CO)O[C@@]3(C(=O)N(Cc4ccc(N5CCCCC5=O)cc4)c4ccccc43)[C@@H]2C)cc1 | -0.35 | 0.227 | -0.0494 | 0.671 | 0.565 | 1.33 | 1.12 | -4.24 (inactive) | 0.536 | 0.0373 | 1.54 | -0.398 (inactive) | 0.591 (inactive) | -0.801 (inactive) | 2.51 | 2.32 (inactive) | -0.18 | 1.41 | 1.06 | -0.0531
9 | CCOC(=O)C[C@H]1[C@H](OC(=O)c2cc3ccccc3oc2=O)[C@@H](NC(=O)CC(C)C)c2cc(OCCCO)ccc2N1C(=O)Cc1ccc(OC)cc1 | -0.699 | -0.115 | -0.114 | 0.499 | 0.508 | 0.324 | 0.49 | -0.509 (inactive) | 0.479 | -0.201 | 1.14 | -0.238 (inactive) | -0.462 (inactive) | 0.052 (inactive) | 1.3 | -0.479 (inactive) | -0.165 | 0.322 | 0.924 | -0.0973
